Measured values taken from PubChem BioAssay (NCATS).
Records with an inconclusive call do not appear. Where a call stands in place of a potency, no number is given. Activity calls are given as the source filed them. Unless noted, the call rests on the fitted dose curve; in most records, active means well fitted curve in the direction sought with a large enough effect; inconclusive means small, poorly fitted or top-dose-only effect, or another doubt; inactive means no such curve, though single readings can be large; an effect the other way counts as inactive or inconclusive.

Experiments:
[1] = P-glycoprotein substrates identified in KB-3-1 adenocarcinoma cell line, qHTS therapeutic library screen (AID 1346986); further: nearly all actives have a fitted effect of over 60% in size;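 further: potency means the concentration at half of the fitted maximal effect; potency is for cytotoxicity meaning loss of cell viability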
Outline: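 72 h cell-killing screen, 500 cells/well, CellTiter-Glo luminescence. Paired lines KB-3-1/KB-8-5-11; P-gp dependence checked by tariquidar co-treatment and HEK-293 MDR-19 versus empty-vector cells.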

[2] = P-glycoprotein substrates identified in KB-8-5-11 adenocarcinoma cell line, qHTS therapeutic library screen (AID 1346987); further: nearly all actives have a fitted effect of over 65% in size; further: potency means the concentration at half of the fitted maximal effect
Outline: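 Luminescence from CellTiter-Glo, read 5 min after addition, quantified survival of KB-8-5-11 (P-gp-overexpressing) cells exposed to compounds for 72 h. AC50 was derived from concentration-response curves.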

[3] = Primary qHTS for inhibitors of nuclear receptor binding SET domain protein 2 (NSD2) in an isogenic RCH-ACV NSD2 p.E1099K mutant (9B) (AID 1645876); further: nearly all actives have a fitted effect of over 70% in size; further: potency means the concentration at half of the fitted maximal effect
[4] = Primary qHTS for inhibitors of nuclear receptor binding SET domain protein 2 (NSD2) in an RCH-ACV wild type WT cells (2C) (AID 1645877); further: nearly all actives have a fitted effect of over 70% in size; further: potency means the concentration at half of the fitted maximal effect
[5] = biological target: Glutathione peroxidase 1 (Homo sapiens) (UniProt P07203); test: Primary qHTS Assay for Inhibitors of Recombinant Selenoprotein Glutathione Peroxidase 1 (GPX1) (AID 1845191); further: nearly all actives have a fitted effect of over 65% in size; further: potency means the concentration at half of the fitted maximal effect
Outline: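 GPX1 10 nM, GR 100 nM, GSH 1 mM, NADPH 0.5 mM, CHP 0.5 mM (final). 30-min cpd preincubation, RT. Ex340/Em450 read t=0, t=15 min.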

[6] = qHTS Assay for Lipid Storage Modulators (AID 1519; calls by dose curve); details: Drosophila S3 cells, BODIPY lipid droplet/cell ratio, laser cytometry, cells loaded with oleic acid
Outline: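 Cells seeded at 5,000 per well were treated with compounds over a concentration series and loaded with oleic acid (400 uM, as added). Lipid droplet fluorescence (488 nm excitation, 500-530 nm channel) was read by laser-scanning cytometry and normalized to 20 uM Triacsin C.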

[7] = biological target: DNA repair nuclease/redox regulator APEX1 (Homo sapiens) (UniProt P27695); test: qHTS Validation Assay for Inhibitors of the Human Apurinic/apyrimidinic Endonuclease 1 (APE1) (AID 1705;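 further: TAMRA fluorescence gain over two minutes as APE1 cuts a quenched THF abasic duplex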)
Outline: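 qHTS, 1536-well. APE1 + cpd 15 min RT → 50 nM TAMRA/BHQ-2 THF-abasic dsDNA substrate → kinetic fluorescence, 3 reads/60 s; delta(read3−read1) = reaction progress. No-enzyme buffer = negative control.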

[8] = biological target: Endonuclease 4 (Escherichia coli (strain K12)) (UniProt P0A6C1); test: Counterscreen for APE1 Inhibitors: qHTS Validation Assay for Inhibitors of Endonuclease IV (AID 1708)
Outline: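 Enzyme (2 nM) + compound, 15 min RT; add 50 nM TAMRA/BHQ-2 THF-site dsDNA; kinetic read ex525/em598, 3 reads/60 s; activity = read 3 − read 1. Buffer Tris pH 7.5, 50 mM NaCl, 2 mM MgCl2, DTT, Tween-20.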

[9] = qHTS for differential inhibitors of proliferation of Plasmodium falciparum line 7G8 (AID 1815);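 further: potency means the concentration at half of the fitted maximal effect; parasite growth measured after three days of incubation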
[10] = qHTS for differential inhibitors of proliferation of Plasmodium falciparum line GB4 (AID 1816); details: Potency: Plasmodium falciparum GB4 proliferation inhibition;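 further: potency means the concentration at half of the fitted maximal effect; parasite growth measured after 72 h incubation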
[11] = qHTS for differential inhibitors of proliferation of Plasmodium falciparum line 3D7 (AID 1876); further: potency means the concentration at half of the fitted maximal effect
[12] = qHTS for differential inhibitors of proliferation of Plasmodium falciparum line Dd2 (AID 1882); details: Potency: Plasmodium falciparum Dd2 proliferation inhibition; further: potency means the concentration at half of the fitted maximal effect; nearly all actives have a fitted effect of over 65% in size
Outline: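 SYBR Green DNA fluorescence (ex 485, em 535 nm) after overnight lysis quantifies parasite growth; compound exposure lasted 72 h at 37 C on infected red cells at 2.5% hematocrit, 0.3% parasitemia (final). Artemisinin 0.29 uM and vehicle wells define normalization.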

[13] = qHTS for differential inhibitors of proliferation of Plasmodium falciparum line W2 (AID 1883); details: Potency: Plasmodium falciparum W2 proliferation inhibition;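 further: potency means the concentration at half of the fitted maximal effect; parasites grown with compound for 72 h before lysis and staining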
[14] = biological target: ATP-dependent DNA helicase Q1 (Homo sapiens) (UniProt P46063); test: qHTS Validation Assay for Inhibitors of RecQ-Like Dna Helicase 1 (RECQ1) (AID 2353)
Outline: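 RECQ1T1 50 nM; forked duplex (20 bp + 30-nt ss tails) 200 nM, ATP 2 mM final; pH 8.0, 2 mM MgCl2, 2.5 ug/ml poly(dI-dC); 15 min compound preincubation; discontinuous kinetic read over 2 h at RT.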

[15] = biological target: RecQ-like DNA helicase BLM (Homo sapiens) (UniProt P54132); test: qHTS Validation Assay for Inhibitors of Bloom's syndrome helicase (BLM) (AID 2364)
Outline: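 BLM 50 nM in 25 mM Tris-HCl pH 8.0, 5 mM NaCl, 2 mM MgCl2, 1 mM DTT, 0.01% Tween-20, 2.5 ug/ml poly(dI-dC); 15 min cpd preinc, RT. Start: 200 nM forked DNA + 2 mM ATP (final). TAMRA read, 2 reads 2 h apart.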

[16] = biological target: Thyrotropin receptor (Homo sapiens) (UniProt P16473); test: qHTS Assay for Antagonists of the Thyroid Stimulating Hormone Receptor (AID 488980)
Outline: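 Readout is cAMP by HTRF competition between cellular cAMP and cAMP-d2 for a cryptate-labelled antibody. Antagonism was assessed in TSHR-transfected HEK293 cells stimulated with 4 nM TSH (EC80, final) in the presence of RO 20-1724.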

[17] = biological target: Thyrotropin-releasing hormone receptor (Homo sapiens) (UniProt P34981); test: qHTS for Small Molecule Agonists and Allosteric Enhancers of Human TRH Receptor: Validation Screen for Agonists (AID 493127;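 active means calcium activation more than 3 SD above the typical response in the agonist read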;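 further: intracellular calcium rise by fluo-8 fluorescence before TRH EC20 addition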); details: TRH receptor agonist cell assay; at 2 µM; stronger effect = higher value
Outline: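 Compounds are added by online pintool to dye-loaded TRHR cells while fluorescence is recorded every second. A rise in calcium signal during the agonist read marks activation; a later 10 nM TRH addition (EC20) serves the separate enhancer mode.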

[18] = biological target: Galactokinase (Homo sapiens) (UniProt P51570); test: qHTS Validation Assay for Inhibitors of Human Galactokinase (GALK) (AID 493189)
Outline: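 5 nM GALK / 100 uM galactose / 35 uM ATP, 20 mM HEPES pH8.0, 5 mM MgCl2, 60 mM NaCl, 1 mM DTT, 0.01% BSA (final). RT 1 h; Kinase-Glo Plus luminescence.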

[19] = Validation screen for small molecules that induce DNA re-replication in SW480 colon adenocarcinoma cells (AID 504364)
Outline: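 Image-based qHTS: compounds were incubated with SW480 cells for 48 hr, nuclei stained with Hoechst, and per-nucleus fluorescence intensity scanned to flag cells with excess DNA content.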

[20] = biological target: Voltage-gated inwardly rectifying potassium channel KCNH2 (Homo sapiens) (UniProt Q12809); test: qHTS Assay for Small Molecule Inhibitors of the Human hERG Channel Activity (AID 588834);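 further: potency means the concentration at half of the fitted maximal effect; lower thallium flux fluorescence means stronger hERG block; nearly all actives have a fitted effect of over 50% in size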
Outline: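 Step 1: BacMam hERG transduction of U2OS, 4 hrs RT. Step 2: overnight 37 °C, plate 2000 cells/well, 4 hr. Step 3: FluxOR load, compound 10 min, stimulate, read fluorescence.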

[21] = tested on: Zika virus NS2B-NS3 protease; test: Primary screen GU AMC qHTS for Zika virus inhibitors (AID 1347154); further: nearly all actives have a fitted effect of over 70% in size
Outline: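 Unlinked Zika NS2B hydrophilic domain/NS3 protease domain noncovalent complex (25 nM final) in 10 mM Tris-HCl pH 8.0, 0.01% Tween 20, with AMC peptide substrate. Fluorescence (ex 340, em 450 nm) change over 15 min, room temperature; percent inhibition fitted to 4-parameter Hill equation.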

[22] = qHTS to identify inhibitors of the type 1 interferon - major histocompatibility complex class I in skeletal muscle: primary screen against the NCATS Mechanism Interrogation Plate v5.0 (MIPE) Libary (AID 1347411); further: nearly all actives have a fitted effect of over 65% in size
Outline: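 Seed engineered human myoblasts (HLA-B HiBit) in medium without dexamethasone containing 4 ng/ml IFN-beta; after 1 hr add compound titrations (top 46 uM final). Incubate 24 hrs at 37 C, lyse 10 min with HiBiT reagent, read luminescence.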

[23] = biological target: Cytochrome P450 2D6 (Homo sapiens) (UniProt P10635); test: Cytochrome P450 family 2 subfamily D member 6 (CYP2D6) small molecule antagonists: luciferase biochemical (cell-free) qHTS assay (AID 1645840; active means well fitted curve in the direction sought with a large enough effect in the repeat runs; an effect the other way counts as inactive or inconclusive; further: potency means the concentration at half of the fitted maximal effect; nearly all actives have a fitted effect of over 55% in size)
Outline: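 P450-Glo CYP2D6 system: proluciferin substrate converted by enzyme to luciferin, read by luminescence proportional to activity. Enzyme-substrate mix with compound 10 min at room temperature, then NADPH regeneration 1 h before detection reagent.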

[24] = NCATS anti-infectives library activity on HEK293 viability as a counter-qHTS vs the C. elegans viability qHTS (AID 1745854);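 further: HEK293 cells exposed to compounds for 24 hr before the viability read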
Outline: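 Counter-screen for cytotoxicity: HEK293, 24 hr, 37C, compounds up to 41.7 uM final (a dilution series, 1:5). Readout CellTiter-Glo luminescence, 10 min RT. Digitonin control, 83.3 uM final.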

[25] = NCATS anti-infectives library activity on the primary C. elegans qHTS viability assay (AID 1745855; calls by dose curve)
Outline: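 GFP read-out by 488 nm laser cytometry at day 0, 3 and 7, gated on object perimeter, area and peak intensity, scored viability of PE254-GFP-FLuc worms exposed to compound in S medium with bacterial capsules at 21 °C.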

[26] = biological target: Phospholipid hydroperoxide glutathione peroxidase GPX4 (Homo sapiens) (UniProt P36969); test: Primary qHTS Assay for Inhibitors of Recombinant Selenoprotein Glutathione Peroxidase 4 (GPX4) (AID 1845192); details: outcome: dose series up to 50 µM unless noted; further: nearly all actives have a fitted effect of over 65% in size
Outline: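 qHTS, GR-coupled: GPX4 200 nM + cpd 30 min RT → GSH 1 mM, NADPH 0.5 mM, GR 100 nM → CHP 0.5 mM start; fluor 340/450 at t0 and t15 min; no-enzyme wells as control.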

[27] = qHTS drug screen for cell cycle checkpoint inhibitors in PARPi-resistant BRCA-mutant ovarian cancer cell lines. (AID 1963452; calls by dose curve); details: PEO1/OlaR viability, CellTiter-Glo luminescence, 96 h, stronger effect = lower value
Outline: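 PEO1, PEO4 and PEO1/OlaR ovarian cancer cells, 600 per well, exposed 96 h at 37C to a dilution series. Viability read by CellTiter-Glo luminescence, normalized to DMSO and empty wells; activity summarized as Z-AUC.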

Glutathione peroxidase 1 (Homo sapiens), sequence (P07203 whole entry, looked up): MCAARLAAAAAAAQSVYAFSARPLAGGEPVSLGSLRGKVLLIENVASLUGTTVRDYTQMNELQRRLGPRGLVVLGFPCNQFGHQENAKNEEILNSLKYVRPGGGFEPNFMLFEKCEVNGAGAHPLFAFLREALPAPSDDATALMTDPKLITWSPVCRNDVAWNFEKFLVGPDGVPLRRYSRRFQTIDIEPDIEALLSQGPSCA
Galactokinase (Homo sapiens), sequence (P51570 whole entry, looked up): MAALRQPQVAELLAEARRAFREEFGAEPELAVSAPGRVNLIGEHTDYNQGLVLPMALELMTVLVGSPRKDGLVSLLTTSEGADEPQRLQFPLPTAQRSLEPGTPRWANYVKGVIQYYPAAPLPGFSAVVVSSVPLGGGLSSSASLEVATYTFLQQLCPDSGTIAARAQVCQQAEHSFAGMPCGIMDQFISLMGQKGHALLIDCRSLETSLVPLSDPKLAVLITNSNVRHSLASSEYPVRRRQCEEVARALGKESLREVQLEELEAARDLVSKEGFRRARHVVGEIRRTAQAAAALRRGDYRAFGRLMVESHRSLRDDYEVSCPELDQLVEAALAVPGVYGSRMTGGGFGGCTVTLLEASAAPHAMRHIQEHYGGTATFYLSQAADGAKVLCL
RecQ-like DNA helicase BLM (Homo sapiens), sequence (P54132 whole entry, looked up): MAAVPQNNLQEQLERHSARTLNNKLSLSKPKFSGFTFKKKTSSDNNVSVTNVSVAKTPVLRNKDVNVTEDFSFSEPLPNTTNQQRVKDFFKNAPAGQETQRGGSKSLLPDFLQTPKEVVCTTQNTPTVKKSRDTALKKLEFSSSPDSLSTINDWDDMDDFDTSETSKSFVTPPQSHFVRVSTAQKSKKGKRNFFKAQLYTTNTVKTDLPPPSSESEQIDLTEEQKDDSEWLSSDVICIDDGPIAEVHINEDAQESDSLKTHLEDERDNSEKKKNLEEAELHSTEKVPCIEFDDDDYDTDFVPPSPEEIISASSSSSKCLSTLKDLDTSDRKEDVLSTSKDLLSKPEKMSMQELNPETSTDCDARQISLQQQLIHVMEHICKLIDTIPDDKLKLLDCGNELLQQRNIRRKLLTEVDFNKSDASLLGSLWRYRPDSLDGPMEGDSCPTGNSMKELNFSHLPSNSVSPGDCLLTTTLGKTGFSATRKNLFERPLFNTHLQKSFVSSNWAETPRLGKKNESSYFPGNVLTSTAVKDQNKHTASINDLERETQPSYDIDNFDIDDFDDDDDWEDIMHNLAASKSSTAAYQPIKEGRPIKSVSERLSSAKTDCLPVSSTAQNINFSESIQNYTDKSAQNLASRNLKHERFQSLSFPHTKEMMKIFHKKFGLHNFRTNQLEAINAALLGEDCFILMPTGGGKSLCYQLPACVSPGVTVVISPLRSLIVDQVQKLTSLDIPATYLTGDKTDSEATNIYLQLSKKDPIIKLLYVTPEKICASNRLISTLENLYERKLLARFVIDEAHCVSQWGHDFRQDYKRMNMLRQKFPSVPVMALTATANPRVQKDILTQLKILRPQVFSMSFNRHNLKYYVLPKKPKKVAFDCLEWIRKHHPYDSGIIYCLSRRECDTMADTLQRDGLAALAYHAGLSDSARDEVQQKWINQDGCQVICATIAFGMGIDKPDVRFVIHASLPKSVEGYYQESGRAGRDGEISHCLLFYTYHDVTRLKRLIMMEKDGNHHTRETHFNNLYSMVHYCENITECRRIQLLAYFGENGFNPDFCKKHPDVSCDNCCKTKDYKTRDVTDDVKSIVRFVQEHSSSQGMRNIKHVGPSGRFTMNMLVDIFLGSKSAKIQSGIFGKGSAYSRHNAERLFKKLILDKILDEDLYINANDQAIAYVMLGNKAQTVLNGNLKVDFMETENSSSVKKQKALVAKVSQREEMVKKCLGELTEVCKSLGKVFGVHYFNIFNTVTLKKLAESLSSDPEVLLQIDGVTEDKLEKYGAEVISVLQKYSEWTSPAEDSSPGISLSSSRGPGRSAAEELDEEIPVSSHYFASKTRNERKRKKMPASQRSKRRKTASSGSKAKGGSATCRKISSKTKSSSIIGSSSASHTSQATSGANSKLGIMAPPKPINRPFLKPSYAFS
Phospholipid hydroperoxide glutathione peroxidase GPX4 (Homo sapiens), sequence (P36969 whole entry, looked up): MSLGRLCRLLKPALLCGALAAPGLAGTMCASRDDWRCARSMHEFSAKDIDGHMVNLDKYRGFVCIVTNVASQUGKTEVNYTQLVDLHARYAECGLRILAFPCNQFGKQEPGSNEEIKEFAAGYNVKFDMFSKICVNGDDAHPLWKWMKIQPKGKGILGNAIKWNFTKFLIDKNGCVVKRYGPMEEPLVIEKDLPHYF
Thyrotropin-releasing hormone receptor (Homo sapiens), sequence (P34981 whole entry, looked up): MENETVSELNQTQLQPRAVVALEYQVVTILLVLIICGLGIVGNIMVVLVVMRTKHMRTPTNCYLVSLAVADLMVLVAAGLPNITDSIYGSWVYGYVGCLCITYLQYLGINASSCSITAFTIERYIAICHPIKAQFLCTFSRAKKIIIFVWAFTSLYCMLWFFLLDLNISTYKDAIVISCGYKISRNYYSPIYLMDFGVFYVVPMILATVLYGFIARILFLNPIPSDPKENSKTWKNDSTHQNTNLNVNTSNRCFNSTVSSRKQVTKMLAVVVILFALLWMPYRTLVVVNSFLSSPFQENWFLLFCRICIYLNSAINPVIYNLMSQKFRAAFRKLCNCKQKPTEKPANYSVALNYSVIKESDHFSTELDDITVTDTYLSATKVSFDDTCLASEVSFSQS
ATP-dependent DNA helicase Q1 (Homo sapiens), sequence (P46063 whole entry, looked up): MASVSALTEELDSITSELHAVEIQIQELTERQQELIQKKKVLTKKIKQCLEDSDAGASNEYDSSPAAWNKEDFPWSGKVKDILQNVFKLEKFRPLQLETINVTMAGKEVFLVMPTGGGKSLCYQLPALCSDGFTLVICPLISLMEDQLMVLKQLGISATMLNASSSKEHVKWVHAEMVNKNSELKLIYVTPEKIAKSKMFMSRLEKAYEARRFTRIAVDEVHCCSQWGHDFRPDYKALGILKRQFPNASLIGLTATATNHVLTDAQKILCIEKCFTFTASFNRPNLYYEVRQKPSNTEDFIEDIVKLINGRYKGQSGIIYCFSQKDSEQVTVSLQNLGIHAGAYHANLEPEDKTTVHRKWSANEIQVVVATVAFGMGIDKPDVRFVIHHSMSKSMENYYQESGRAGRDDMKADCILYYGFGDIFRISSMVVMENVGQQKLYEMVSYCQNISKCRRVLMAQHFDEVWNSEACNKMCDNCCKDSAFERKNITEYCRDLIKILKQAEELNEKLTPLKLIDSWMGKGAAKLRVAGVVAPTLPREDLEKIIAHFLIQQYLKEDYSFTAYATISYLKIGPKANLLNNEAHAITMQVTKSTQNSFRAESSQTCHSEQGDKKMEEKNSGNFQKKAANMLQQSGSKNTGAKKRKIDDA
Cytochrome P450 2D6 (Homo sapiens), sequence (P10635 whole entry, looked up): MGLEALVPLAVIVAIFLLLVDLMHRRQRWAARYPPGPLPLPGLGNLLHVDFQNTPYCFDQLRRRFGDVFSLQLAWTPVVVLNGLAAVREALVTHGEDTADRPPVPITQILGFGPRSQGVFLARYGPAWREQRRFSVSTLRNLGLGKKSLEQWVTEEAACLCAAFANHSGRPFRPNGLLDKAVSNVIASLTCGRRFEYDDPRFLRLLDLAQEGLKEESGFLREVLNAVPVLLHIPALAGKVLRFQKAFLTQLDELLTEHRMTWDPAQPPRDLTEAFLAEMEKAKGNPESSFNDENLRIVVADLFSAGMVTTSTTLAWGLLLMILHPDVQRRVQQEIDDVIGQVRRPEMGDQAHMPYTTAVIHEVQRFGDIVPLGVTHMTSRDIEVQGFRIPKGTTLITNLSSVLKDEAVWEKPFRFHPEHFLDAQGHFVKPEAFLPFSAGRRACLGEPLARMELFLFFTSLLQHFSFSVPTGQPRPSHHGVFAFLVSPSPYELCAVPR
Voltage-gated inwardly rectifying potassium channel KCNH2 (Homo sapiens), sequence (Q12809 whole entry, looked up): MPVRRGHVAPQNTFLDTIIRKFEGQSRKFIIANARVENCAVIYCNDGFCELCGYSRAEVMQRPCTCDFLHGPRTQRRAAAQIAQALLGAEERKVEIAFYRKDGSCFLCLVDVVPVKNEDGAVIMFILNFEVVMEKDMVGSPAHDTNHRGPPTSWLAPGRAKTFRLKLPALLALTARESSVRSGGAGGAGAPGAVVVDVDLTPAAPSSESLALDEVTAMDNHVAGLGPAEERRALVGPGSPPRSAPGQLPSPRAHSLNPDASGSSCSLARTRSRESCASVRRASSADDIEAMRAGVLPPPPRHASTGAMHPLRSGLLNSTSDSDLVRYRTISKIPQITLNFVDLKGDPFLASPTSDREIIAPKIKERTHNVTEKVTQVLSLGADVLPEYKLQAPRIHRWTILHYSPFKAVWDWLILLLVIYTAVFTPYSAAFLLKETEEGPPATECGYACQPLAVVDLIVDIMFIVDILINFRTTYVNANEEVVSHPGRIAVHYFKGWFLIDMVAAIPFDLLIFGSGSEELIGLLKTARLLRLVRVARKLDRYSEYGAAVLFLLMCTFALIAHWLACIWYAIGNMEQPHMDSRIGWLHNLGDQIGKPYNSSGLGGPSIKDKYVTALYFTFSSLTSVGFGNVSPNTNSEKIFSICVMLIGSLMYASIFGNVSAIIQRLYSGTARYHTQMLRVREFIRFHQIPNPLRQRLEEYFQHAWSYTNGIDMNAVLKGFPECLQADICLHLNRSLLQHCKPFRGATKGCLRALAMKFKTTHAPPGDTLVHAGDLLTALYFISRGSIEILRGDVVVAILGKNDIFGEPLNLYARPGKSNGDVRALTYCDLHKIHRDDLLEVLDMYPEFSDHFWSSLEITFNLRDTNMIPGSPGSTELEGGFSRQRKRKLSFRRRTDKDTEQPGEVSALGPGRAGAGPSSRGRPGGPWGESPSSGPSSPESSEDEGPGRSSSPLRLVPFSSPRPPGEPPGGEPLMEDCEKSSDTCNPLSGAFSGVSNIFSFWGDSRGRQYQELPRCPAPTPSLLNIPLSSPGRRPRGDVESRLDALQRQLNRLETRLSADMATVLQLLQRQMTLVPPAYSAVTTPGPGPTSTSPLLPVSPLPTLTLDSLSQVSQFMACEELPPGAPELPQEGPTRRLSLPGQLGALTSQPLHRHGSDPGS

In the case of `Cc1cc(-c2ccc(/C=C3\SC(=Nc4ccc(Cl)c(C(=O)O)c4)NC3=O)o2)c([N+](=O)[O-])cc1C`, the Potency [1] is reported as “inactive”, the Potency [2] is reported as “inactive” and the Potency [3] is reported as “inactive”. For the same compound, the Potency [4] was “inactive” and the Potency [5] was 20.2 µM (active).

With `O=C(Nc1cccc(Nc2nccc(Nc3cccc(C(F)(F)F)c3)n2)c1)C1CC1` the Potency [1] was 5.8 µM (active), the Potency [2] was 5.8 µM (active) and the Potency [3] was 3.66 µM (active). For the same compound, the Potency [4] was 2.59 µM (active) and the Potency [5] was “inactive”.

With `COC[C@H](C)Oc1cc(O[C@@H](C)Cc2ccccc2)cc(C(=O)Nc2ccc(C(=O)O)cn2)c1` the Potency [1] was “inactive”, the Potency [2] was “inactive” and the Potency [3] was “inactive”. The Potency [4] was “inactive” and the Potency [5] was “inactive”.

In the case of `O=S(=O)(NCCNC/C=C/c1ccc(Br)cc1)c1cccc2cnccc12`, the activity change, negative = inhibition ([6]; at 57.5 µM (top of the series)) is reported as -23.6% (inactive), the max response ([6]; measured here: cell count channel max response) is reported as -29.8% and the max response ([6]; measured here: lipid channel max response) is reported as -49.7%. For the same compound, the Potency [7] was “inactive”, the Potency [8] was “inactive” and the Potency [9] was 8.91 µM (active). The Potency [10] was 12.6 µM (active), the Potency [11] was 11.2 µM (active) and the Potency [12] was 8.91 µM (active). For the same compound, the Potency [13] was 5.01 µM (active), the Potency [14] was “inactive” and the Potency [15] was “inactive”. The outcome [16] was “inactive”, the activation [17] was 5.62% (inactive) and the outcome [18] was “inactive”. For the same compound, the outcome [19] was “inactive”, the Potency [20] was 2.82 µM (active) and the Potency [1] was “inactive”. The Potency [21] was “inactive”, the Potency [22] was “inactive” and the Potency [23] was 4.77 µM (active). The Potency [3] was 16.6 µM (active), the Potency [4] was 14.8 µM (active) and the outcome [24] was “inactive”. For the same compound, the Potency [25] was “inactive”, the Potency [5] was “inactive” and the Potency [26] was “inactive”. For the same compound, the Z-AUC [27] was 0.684 (inactive), the Z-AUC ([27]; measured here: PEO1 parental Z-AUC) was 1.26 and the Z-AUC ([27]; measured here: PEO4 Z-AUC) was 0.757.
